# From PubChem BioAssay (EPA / NIEHS)
# Inconclusive results are not listed. Active and inactive are the calls of the source. How the source made its calls: active means hit-call score of the fitted dose curve at least 0.9, where 1 is the maximum; inconclusive means response in the unintended direction; inactive means score below 0.9.
# How the values were obtained:
# [1] = molecular target: rat Histamine Receptor (H3), Hrh3 (gene 85268) (UniProt Q9QYN8); test: NVS_GPCR_rH3: NovaScreen (NVS) G Protein-Coupled Receptor Assay for rat Histamine Receptor (H3) (AID 2283303)
# Experimental: NVS_GPCR_rH3 is a biochemical, single-readout assay that uses extracted gene-proteins from Rat forebrain membranes in a tissue-based cell-free assay. Measurements were taken 1 hour after chemical dosing in a 48-well plate.NVS_GPCR_rH3 is one of one assay component(s) measured or calculated from the NVS_GPCR_rH3 assay. It is designed to make measurements of radioligand binding, a form of binding reporter, as detected with scintillation counting signals by Filter-based radiodetection technology.Data from the assay component NVS_GPCR_rH3 was analyzed into 1 assay endpoint. This assay endpoint, NVS_GPCR_rH3, was analyzed in the positive analysis fitting direction relative to DMSO as the negative control and baseline of activity. […] Furthermore, this assay endpoint can be referred to as a primary readout, because the performed assay has only produced 1 assay endpoint. […]
# Binding assays used specific radioligands (tritiated, iodinated) with non-radioactive competitive displacement ligands in agonist or antagonist protocols (as indicated) and various reference compounds and inhibitors to titrate specific binding to receptors and transporters. Most enzyme assays (CYPs, kinases, phosphatases, proteases, HDACs) used recombinant protein and specific substrates (fluorescence mostly, some colorimetric and radioactive) and inhibitors, followed by a biochemical separation of substrate and product. […]
# [2] = molecular target: rat Opioid Receptor, Non-selective Sodium (Na+) Binding, Oprm1 (gene 25601) (UniProt P33535); test: NVS_GPCR_rOpiate_NonSelectiveNa: NovaScreen (NVS) G Protein-Coupled Receptor Assay for rat Opioid Receptor, Non-selective Sodium (Na+) Binding (AID 2283311)
# Experimental: (§1) NVS_GPCR_rOpiate_NonSelectiveNa is a biochemical, single-readout assay that uses extracted gene-proteins from Rat forebrain membranes in a tissue-based cell-free assay. Measurements were taken 1.5 hours after chemical dosing in a 48-well plate.NVS_GPCR_rOpiate_NonSelectiveNa is one of one assay component(s) measured or calculated from the NVS_GPCR_rOpiate_NonSelectiveNa assay. It is designed to make measurements of radioligand binding, a form of binding reporter, as detected with scintillation counting signals by Filter-based radiodetection technology.Data from the assay component NVS_GPCR_rOpiate_NonSelectiveNa was analyzed into 1 assay endpoint. This assay endpoint, NVS_GPCR_rOpiate_NonSelectiveNa, was analyzed in the positive analysis fitting direction relative to DMSO as the negative control and baseline of activity. Using a type of binding reporter, loss-of-signal activity can be used to understand changes in the binding as they relate to the gene Oprm1. Furthermore, this assay endpoint can be referred to as a primary readout, because the performed assay has only produced 1 assay endpoint. To generalize the intended target to other relatable targets, this assay endpoint is annotated to the gpcr intended target family, where the subfamily is rhodopsin-like receptor.
# (§2) Binding assays used specific radioligands (tritiated, iodinated) with non-radioactive competitive displacement ligands in agonist or antagonist protocols (as indicated) and various reference compounds and inhibitors to titrate specific binding to receptors and transporters. Most enzyme assays (CYPs, kinases, phosphatases, proteases, HDACs) used recombinant protein and specific substrates (fluorescence mostly, some colorimetric and radioactive) and inhibitors, followed by a biochemical separation of substrate and product. All assays for the biochemical HTS were initially run in duplicate at a single concentration (10 uM for CYP450 assays and 25 uM for all others). Assay-chemical combinations meeting a pre-defined threshold (e.g., 30% inhibition and other criteria defined below) were then run in singleton concentration-response format with maximum concentration of 20 uM for CYPs and 50 uM for all others. Each assay was run with positive and negative controls, and concurrent controls on every plate. The follow-up (secondary) screen tested active chemical-pairs in concentration series, as well as a few additional assays not tested in the primary screen, some selected negative inactives, and several cases re-run in the concentration series for confirmatory purposes.
# [3] = molecular target: rat Adrenergic Receptor, Alpha 2 (Adra2), Non-selective Binding, Adra2a (gene 25083) (UniProt P22909); test: NVS_GPCR_rAdra2_NonSelective: NovaScreen (NVS) G Protein-Coupled Receptor Assay for rat Adrenergic Receptor, Alpha 2 (Adra2), Non-selective Binding (AID 2283299)
# Summary of the method: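 Filter-based scintillation counting of radioligand binding to rat cortical membrane receptors, measured 1.25 hours post-dosing; loss of signal versus DMSO indicates displacement. Initial single-concentration duplicate at 25 uM, then concentration series.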
# [4] = molecular target: rat Gamma-Aminobutyric Acid Type B Receptor (GABBR), Gabbr1 (gene 81657) (UniProt Q9Z0U4); test: NVS_GPCR_rGABBR: NovaScreen (NVS) G Protein-Coupled Receptor Assay for rat Gamma-Aminobutyric Acid Type B Receptor (GABBR) (AID 2283301)
# Experimental: (§3) NVS_GPCR_rGABBR is a biochemical, single-readout assay that uses extracted gene-proteins from Rat cortical membranes in a tissue-based cell-free assay. Measurements were taken 1 hour after chemical dosing in a 96-well plate.NVS_GPCR_rGABBR is one of one assay component(s) measured or calculated from the NVS_GPCR_rGABBR assay. It is designed to make measurements of radioligand binding, a form of binding reporter, as detected with scintillation counting signals by Filter-based radiodetection technology.Data from the assay component NVS_GPCR_rGABBR was analyzed into 1 assay endpoint. This assay endpoint, NVS_GPCR_rGABBR, was analyzed in the positive analysis fitting direction relative to DMSO as the negative control and baseline of activity. Using a type of binding reporter, loss-of-signal activity can be used to understand changes in the binding as they relate to the gene Gabbr1. Furthermore, this assay endpoint can be referred to as a primary readout, because the performed assay has only produced 1 assay endpoint. To generalize the intended target to other relatable targets, this assay endpoint is annotated to the gpcr intended target family, where the subfamily is metabotropic glutamate receptor.
# as §2
# Adra2b (gene 24174) = Adra2b (gene 24174) (UniProt P19328); test: NVS_GPCR_rmAdra2B: NovaScreen (NVS) G Protein-Coupled Receptor Assay for hybird cells Adrenergic, Alpha 2B Receptor (Adra2B) (AID 2283306)
# Summary of the method: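 Compounds screened first at 25 uM in duplicate, with actives followed up in concentration-response; specific radioligand displacement from hybrid neuroglioma/blastoma cell membrane preparations measured by filter scintillation counting after 1 h, normalized to DMSO.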
# [5] = molecular target: rat Somatostatin Receptor (SST), Sstr1 (gene 25033) (UniProt P28646); test: NVS_GPCR_rSST: NovaScreen (NVS) G Protein-Coupled Receptor Assay for rat Somatostatin Receptor (SST) (AID 2283314)
# Summary of the method: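 Single-concentration duplicate screen (25 uM), then concentration-response up to 50 uM for chemicals passing a threshold such as 30% inhibition. Membranes came from rat forebrain. Binding was measured 1 h post-dose by filter radiodetection and scintillation, relative to DMSO.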
# [6] = molecular target: rat Neurokinin-1 Receptor (NK1), Tacr1 (gene 24807) (UniProt P14600); test: NVS_GPCR_rNK1: NovaScreen (NVS) G Protein-Coupled Receptor Assay for rat Neurokinin-1 Receptor (NK1) (AID 2283309)
# Experimental: as §1, with “NVS_GPCR_rNK1” for “NVS_GPCR_rOpiate_NonSelectiveNa”, “submaxillary gland” for “forebrain”, “1 hour” for “1.5 hours”, “plate.NVS_GPCR_rNK1” for “plate.NVS_GPCR_rOpiate_NonSelectiveNa”, “NVS_GPCR_rNK1,” for “NVS_GPCR_rOpiate_NonSelectiveNa,”, “Tacr1.” for “Oprm1.”
# Binding assays used specific radioligands (tritiated, iodinated) with non-radioactive competitive displacement ligands in agonist or antagonist protocols (as indicated) and various reference compounds and inhibitors to titrate specific binding to receptors and transporters. Most enzyme assays (CYPs, kinases, phosphatases, proteases, HDACs) used recombinant protein and specific substrates (fluorescence mostly, some colorimetric and radioactive) and inhibitors, followed by a biochemical separation of substrate and product. All assays for the biochemical HTS were initially run in duplicate at a single concentration (10 uM for CYP450 assays and 25 uM for all others). […] Each assay was run with positive and negative controls, and concurrent controls on every plate. […]
# [7] = molecular target: rat Neurokinin-3 Receptor (NK3), Tacr3 (gene 24808) (UniProt P16177); test: NVS_GPCR_rNK3: NovaScreen (NVS) G Protein-Coupled Receptor Assay for rat Neurokinin-3 Receptor (NK3) (AID 2283310)
# Summary of the method: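 Filter-based radioligand displacement on rat cortex membrane preparations, read by scintillation 2 h post-dose. Chemicals first tested in duplicate at 25 uM; actives followed up in concentration series with a 50 uM maximum.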
# [8] = molecular target: Metabotropic glutamate receptor 1 (Rattus norvegicus) (UniProt P23385); test: NVS_GPCR_rmMGluR1: NovaScreen (NVS) G Protein-Coupled Receptor Assay for rat Glutamate Metabotropic Receptor 1 (MGluR1) (AID 2283305)
# Experimental: as §3, with “NVS_GPCR_rmMGluR1” for “NVS_GPCR_rGABBR”, “cerebellum” for “cortical membranes”, “plate.NVS_GPCR_rmMGluR1” for “plate.NVS_GPCR_rGABBR”, “NVS_GPCR_rmMGluR1,” for “NVS_GPCR_rGABBR,”, “Grm1.” for “Gabbr1.”, “receptor. […]” for “receptor.”
# rat Adrenergic Receptor, Alpha 2 (Adra2), Non-selective Binding, Adra2a (gene 25083), sequence (P22909 whole entry, looked up): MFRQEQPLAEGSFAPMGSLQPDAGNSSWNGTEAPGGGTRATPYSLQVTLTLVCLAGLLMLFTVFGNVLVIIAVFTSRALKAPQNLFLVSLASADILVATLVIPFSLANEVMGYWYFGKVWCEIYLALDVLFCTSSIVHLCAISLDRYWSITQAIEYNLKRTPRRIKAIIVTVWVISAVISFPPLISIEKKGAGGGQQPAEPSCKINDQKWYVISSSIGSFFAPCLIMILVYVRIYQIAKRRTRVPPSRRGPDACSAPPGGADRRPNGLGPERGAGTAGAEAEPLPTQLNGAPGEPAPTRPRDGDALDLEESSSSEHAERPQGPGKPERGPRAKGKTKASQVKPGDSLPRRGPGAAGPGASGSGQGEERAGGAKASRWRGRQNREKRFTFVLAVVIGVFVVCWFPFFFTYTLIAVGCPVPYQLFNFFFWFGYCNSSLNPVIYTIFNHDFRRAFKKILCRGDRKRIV
# rat Gamma-Aminobutyric Acid Type B Receptor (GABBR), Gabbr1 (gene 81657), sequence (Q9Z0U4 whole entry, looked up): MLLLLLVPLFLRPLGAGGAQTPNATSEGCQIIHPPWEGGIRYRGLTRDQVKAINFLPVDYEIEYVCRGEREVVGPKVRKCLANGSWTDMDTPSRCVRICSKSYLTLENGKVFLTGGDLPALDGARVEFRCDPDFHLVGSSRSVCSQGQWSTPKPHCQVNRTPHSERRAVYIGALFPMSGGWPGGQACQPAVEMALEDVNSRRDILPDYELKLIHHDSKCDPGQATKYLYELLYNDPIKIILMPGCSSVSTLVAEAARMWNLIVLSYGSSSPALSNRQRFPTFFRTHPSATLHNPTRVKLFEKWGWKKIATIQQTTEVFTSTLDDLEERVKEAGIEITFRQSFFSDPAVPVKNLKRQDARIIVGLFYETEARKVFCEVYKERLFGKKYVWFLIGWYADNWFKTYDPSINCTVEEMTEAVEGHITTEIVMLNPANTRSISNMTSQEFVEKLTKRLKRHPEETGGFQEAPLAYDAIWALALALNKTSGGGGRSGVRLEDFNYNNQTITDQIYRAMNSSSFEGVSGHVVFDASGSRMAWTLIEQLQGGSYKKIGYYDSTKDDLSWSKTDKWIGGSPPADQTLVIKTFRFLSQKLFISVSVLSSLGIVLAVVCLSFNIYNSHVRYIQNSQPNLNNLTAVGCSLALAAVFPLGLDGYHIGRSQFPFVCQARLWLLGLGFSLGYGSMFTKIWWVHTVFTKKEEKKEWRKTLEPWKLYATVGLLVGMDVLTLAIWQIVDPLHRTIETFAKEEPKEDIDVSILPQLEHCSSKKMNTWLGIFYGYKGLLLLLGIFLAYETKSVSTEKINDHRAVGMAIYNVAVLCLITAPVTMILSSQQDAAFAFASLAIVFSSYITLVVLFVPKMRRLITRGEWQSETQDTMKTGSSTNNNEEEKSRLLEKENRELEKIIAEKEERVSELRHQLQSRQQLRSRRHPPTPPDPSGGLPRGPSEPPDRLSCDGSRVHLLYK
# rat Opioid Receptor, Non-selective Sodium (Na+) Binding, Oprm1 (gene 25601), sequence (P33535 whole entry, looked up): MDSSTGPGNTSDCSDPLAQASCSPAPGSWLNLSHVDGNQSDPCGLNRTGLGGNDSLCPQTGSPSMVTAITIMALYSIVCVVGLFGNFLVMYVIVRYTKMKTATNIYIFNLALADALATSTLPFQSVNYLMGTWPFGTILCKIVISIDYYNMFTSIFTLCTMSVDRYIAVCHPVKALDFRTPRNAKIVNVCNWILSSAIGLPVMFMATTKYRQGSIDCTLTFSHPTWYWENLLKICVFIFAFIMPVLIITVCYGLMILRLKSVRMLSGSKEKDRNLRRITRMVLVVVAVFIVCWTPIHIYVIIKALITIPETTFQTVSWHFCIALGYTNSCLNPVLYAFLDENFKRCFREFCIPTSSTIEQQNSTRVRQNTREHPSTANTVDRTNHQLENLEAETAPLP
# Adra2b (gene 24174), sequence (P19328 whole entry, looked up): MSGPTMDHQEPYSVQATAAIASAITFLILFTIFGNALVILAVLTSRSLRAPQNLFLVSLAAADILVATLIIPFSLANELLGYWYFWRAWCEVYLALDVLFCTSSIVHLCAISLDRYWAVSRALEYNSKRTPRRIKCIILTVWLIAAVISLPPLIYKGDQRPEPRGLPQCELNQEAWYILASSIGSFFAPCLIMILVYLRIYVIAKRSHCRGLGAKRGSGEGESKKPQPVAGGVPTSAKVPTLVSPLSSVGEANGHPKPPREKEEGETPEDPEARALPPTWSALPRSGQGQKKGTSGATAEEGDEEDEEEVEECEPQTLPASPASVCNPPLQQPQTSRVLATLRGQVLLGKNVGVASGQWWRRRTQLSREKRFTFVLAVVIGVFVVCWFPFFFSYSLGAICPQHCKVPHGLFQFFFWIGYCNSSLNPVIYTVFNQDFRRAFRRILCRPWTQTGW
# rat Neurokinin-3 Receptor (NK3), Tacr3 (gene 24808), sequence (P16177 whole entry, looked up): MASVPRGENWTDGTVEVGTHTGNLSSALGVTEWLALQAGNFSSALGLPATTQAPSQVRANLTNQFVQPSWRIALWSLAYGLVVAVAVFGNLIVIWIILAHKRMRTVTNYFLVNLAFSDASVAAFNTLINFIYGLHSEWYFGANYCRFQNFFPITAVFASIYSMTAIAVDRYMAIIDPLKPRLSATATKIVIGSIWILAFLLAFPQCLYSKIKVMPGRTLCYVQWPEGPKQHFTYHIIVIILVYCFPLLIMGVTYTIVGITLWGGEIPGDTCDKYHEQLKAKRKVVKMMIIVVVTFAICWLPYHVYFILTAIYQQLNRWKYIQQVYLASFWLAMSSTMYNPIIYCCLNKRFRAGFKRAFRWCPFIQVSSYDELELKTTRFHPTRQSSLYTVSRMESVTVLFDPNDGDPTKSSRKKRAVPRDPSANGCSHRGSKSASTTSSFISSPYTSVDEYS
# rat Somatostatin Receptor (SST), Sstr1 (gene 25033), sequence (P28646 whole entry, looked up): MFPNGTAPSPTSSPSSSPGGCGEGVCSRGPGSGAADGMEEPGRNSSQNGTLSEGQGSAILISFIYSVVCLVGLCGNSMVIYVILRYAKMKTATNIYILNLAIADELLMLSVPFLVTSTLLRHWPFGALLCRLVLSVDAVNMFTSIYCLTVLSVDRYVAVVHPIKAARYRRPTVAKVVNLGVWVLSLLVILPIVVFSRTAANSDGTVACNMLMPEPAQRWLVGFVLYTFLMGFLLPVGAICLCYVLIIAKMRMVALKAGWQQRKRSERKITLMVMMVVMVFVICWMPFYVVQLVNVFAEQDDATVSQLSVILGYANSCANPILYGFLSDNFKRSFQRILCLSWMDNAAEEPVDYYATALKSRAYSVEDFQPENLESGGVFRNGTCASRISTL
# rat Neurokinin-1 Receptor (NK1), Tacr1 (gene 24807), sequence (P14600 whole entry, looked up): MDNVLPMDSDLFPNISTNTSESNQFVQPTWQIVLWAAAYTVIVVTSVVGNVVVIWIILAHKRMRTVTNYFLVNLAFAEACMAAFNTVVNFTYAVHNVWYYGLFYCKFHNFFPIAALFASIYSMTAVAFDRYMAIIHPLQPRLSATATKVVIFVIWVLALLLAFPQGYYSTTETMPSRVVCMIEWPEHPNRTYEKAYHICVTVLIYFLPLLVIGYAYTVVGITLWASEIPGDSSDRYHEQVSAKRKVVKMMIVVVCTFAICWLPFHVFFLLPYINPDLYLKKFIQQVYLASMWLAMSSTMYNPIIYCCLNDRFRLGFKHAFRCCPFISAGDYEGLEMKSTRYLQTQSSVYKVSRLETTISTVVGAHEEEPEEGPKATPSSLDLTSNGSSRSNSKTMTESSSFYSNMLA
# rat Histamine Receptor (H3), Hrh3 (gene 85268), sequence (Q9QYN8 whole entry, looked up): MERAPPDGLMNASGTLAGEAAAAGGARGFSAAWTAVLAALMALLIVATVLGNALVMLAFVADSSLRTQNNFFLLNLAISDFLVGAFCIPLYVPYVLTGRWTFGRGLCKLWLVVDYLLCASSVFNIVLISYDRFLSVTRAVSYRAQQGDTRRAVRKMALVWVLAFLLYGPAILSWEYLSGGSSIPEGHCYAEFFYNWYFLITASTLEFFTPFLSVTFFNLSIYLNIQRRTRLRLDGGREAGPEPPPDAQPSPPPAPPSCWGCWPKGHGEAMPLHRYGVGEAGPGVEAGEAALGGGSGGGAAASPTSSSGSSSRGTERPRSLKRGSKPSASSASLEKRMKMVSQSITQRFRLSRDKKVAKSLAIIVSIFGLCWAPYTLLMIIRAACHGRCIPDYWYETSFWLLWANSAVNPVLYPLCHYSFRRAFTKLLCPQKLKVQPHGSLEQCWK
smiles,measurement,setting,value
CCN(CC)C(=S)SSC(=S)N(CC)CC,AC50,[1],16.2 µM (active)
same,outcome,[2],inactive
S=P(N1CC1)(N1CC1)N1CC1,outcome,[3],inactive
OC(Cn1cncn1)(Cn1cncn1)c1ccc(F)cc1F,outcome,[2],inactive
O=c1[nH]cnc2c1ncn2[C@H]1CC[C@@H](CO)O1,outcome,[4],inactive
CCCC(CCC)C(=O)O,outcome,[4],inactive
CCCCCCCC/C=C\CCCCCCCC(=O)OC[C@@H](O)[C@H]1OC[C@H](O)[C@H]1O,outcome,Adra2b (gene 24174),inactive
c1ccc(C(O[C@@H]2CCCN(CCc3ccc4c(c3)OCO4)C2)c2ccccc2)cc1,AC50,[3],19.5 µM (active)
same,outcome,[4],inactive
same,AC50,Adra2b (gene 24174),7.75 µM (active)
same,AC50,[2],6.18 µM (active)
same,AC50,[5],14.6 µM (active)
Cc1nccn1-c1ccc(Sc2cccc(C3(C(N)=O)CCOCC3)c2)cc1,AC50,[3],11.1 µM (active)
same,AC50,[1],25 µM (active)
same,AC50,Adra2b (gene 24174),8.46 µM (active)
same,AC50,[6],25 µM (active)
same,outcome,[2],inactive
C=CCc1cc(S(=O)(=O)c2ccc(O)c(CC=C)c2)ccc1O,AC50,[2],16.1 µM (active)
CCCCCCCC1CCC(=O)O1 (stereo not given),outcome,[5],inactive
CCn1nc(C)c2c1C(=O)NCC(c1ccc(O)cc1)=N2,outcome,[3],inactive
same,outcome,[6],inactive
same,outcome,[7],inactive
O=C(O)c1ccc2c(c1)nc(C(=O)NC1CCN(C3CC3)CC1)n2Cc1cc(-c2ccc(Cl)s2)on1,AC50,[3],3.26 µM (active)
same,AC50,Adra2b (gene 24174),0.395 µM (active)
CCCCN1C(=O)[C@@H]([C@H](O)C2CCCCC2)NC(=O)C12CCN(Cc1ccc(Oc3ccc(C(=O)O)cc3)cc1)CC2,AC50,[8],9.81 µM (active)
same,outcome,[7],inactive
OCC(CO)(CO)CO,outcome,[7],inactive
COc1cc(C(C)C)c2c(c1)S(=O)(=O)N(COc1cc(=O)n3cccc(OCCN4CCCCC4)c3n1)C2=O,AC50,[3],4.16 µM (active)
same,AC50,Adra2b (gene 24174),2.98 µM (active)
same,AC50,[2],8.62 µM (active)
